Assay results as given in PubChem BioAssay AID493168 (National Center for Advancing Translational Sciences (NCATS), 2011).
Results filed as inconclusive are left out. Entries that show only a call come without a potency. The source made the active and inactive calls. Calls come from the whole dose curve; as a rule, active = well fitted inhibition curve with a large enough effect; inconclusive = small, poorly fitted or top-dose-only effect, or effect the other way; inactive = flat fitted curve, though single readings scatter.

Target: Ubiquitin carboxyl-terminal hydrolase 2 (Homo sapiens) (UniProt O75604)
Assay: Confirmation Assay for Inhibitors of Ubiquitin-specific Protease USP2a Using CHOP2 as the Reporter; note: nearly all actives have a fitted effect of over 55% in size
Conditions: USP2 core, Ub-CHOP2 coupled reporter fluorescence; series mostly up to 38.3 µM
Summary of the method: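 USP2 core (10 nM final) was preincubated with compound for 30 min at RT in Tris-HCl pH 8.0, CaCl2, beta-mercaptoethanol, CHAPS. Ub-CHOP2 and reporter substrate (25 nM final each) were added, and fluorescence (Ex 485/Em 531 nm) was read after 60 min.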
Potency is the fitted concentration of half-maximal effect.

Ubiquitin carboxyl-terminal hydrolase 2 (Homo sapiens), sequence (O75604 whole entry, looked up): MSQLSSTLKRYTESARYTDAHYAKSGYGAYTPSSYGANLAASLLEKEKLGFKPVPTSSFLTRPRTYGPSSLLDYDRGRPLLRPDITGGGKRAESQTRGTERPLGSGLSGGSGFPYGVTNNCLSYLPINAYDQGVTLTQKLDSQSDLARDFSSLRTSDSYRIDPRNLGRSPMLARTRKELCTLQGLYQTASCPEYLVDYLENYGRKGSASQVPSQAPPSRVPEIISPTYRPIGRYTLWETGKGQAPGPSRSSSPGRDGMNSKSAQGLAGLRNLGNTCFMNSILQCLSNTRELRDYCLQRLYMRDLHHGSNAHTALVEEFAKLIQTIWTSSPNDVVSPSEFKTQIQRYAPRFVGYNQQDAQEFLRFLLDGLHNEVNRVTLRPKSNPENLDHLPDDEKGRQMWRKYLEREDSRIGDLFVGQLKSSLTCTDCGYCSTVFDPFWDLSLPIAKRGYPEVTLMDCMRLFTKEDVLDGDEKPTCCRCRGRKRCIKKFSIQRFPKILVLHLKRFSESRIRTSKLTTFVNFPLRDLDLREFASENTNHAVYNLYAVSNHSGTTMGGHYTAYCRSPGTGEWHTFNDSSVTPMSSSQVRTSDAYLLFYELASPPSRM

Q: `Cc1cc(N2CCC(C(=O)NC3CC3)CC2)nc(-c2ccccc2)n1` was tested. Which Potency did it give?
A: Its Potency is “inactive”.

Q: Which Potency does the source give for `CCCCn1c(SCC(=O)N2CCC(C)CC2)nc2cc(S(N)(=O)=O)ccc21` here?
A: Its Potency is “inactive”.

Q: Which Potency does the source give for `O=[N+]([O-])c1ccc(Sc2nnnn2-c2ccccc2)c(Cl)c1` here?
A: Its Potency is “inactive”.

Q: For `C#CCOCCOCCOCCNc1nc(N2CCN(C(=O)CCCCCCCCCCNC(=O)Cn3cc(CCCCCN)nn3)CC2)nc(N2CCN(C(=O)CCCCCCCCCCNC(=O)Cn3cc(CCCCCN)nn3)CC2)n1`, which Potency is on record?
A: Its Potency is 10.4 µM (active).

Q: Which Potency does the source give for `Cc1ccc(C(=O)N(c2c(C)n(C)n(-c3ccccc3)c2=O)C(C)C)cc1` here?
A: Its Potency is “inactive”.

Q: Which Potency does the source give for `CC(OC(=O)c1nsc(Cl)c1Cl)C(=O)NCc1ccco1` (stereo unspecified) here?
A: The Potency was “inactive”.

Q: Which Potency does the source give for `Cc1ccc(C(=O)N/C(=C/c2cccs2)C(=O)NCc2ccco2)cc1` here?
A: Its Potency is “inactive”.

Q: With `CCCCc1ccc(/C=C2/C(=O)ON=C2c2ccccc2)s1` as the compound, how does the Potency read?
A: Its Potency is “inactive”.

Q: Which Potency does the source give for `CC(C)CCn1c(CN2CCN(C(=O)c3ccco3)CC2)nc2c1c(=O)n(C)c(=O)n2C` here?
A: The Potency was “inactive”.

Q: Which Potency does the source give for `Cc1c(N=C/C=C2\N(C)c3ccccc3C2(C)C)c(=O)n(-c2ccccc2)n1C` here?
A: The Potency was “inactive”.

Q: Which Potency does the source give for `COC(=O)c1cc2sc(Cl)cc2n1Cc1nc(-c2ccccc2)oc1C` here?
A: Its Potency is “inactive”.

Q: Which Potency does the source give for `CCCCNc1nc2ccccc2nc1NS(=O)(=O)c1cccs1` here?
A: The Potency was “inactive”.

Q: Which Potency does the source give for `Cc1ccc(-c2cc(-c3ccc(C)cc3)[n+](-c3ccc(C(=O)[O-])cc3)c(-c3ccc(C)cc3)c2)cc1` here?
A: The Potency was “inactive”.

Q: Which Potency does the source give for `NS(=O)(=O)c1cc(C(=O)NC2CCSc3ccccc32)ccc1Cl` (stereo unspecified) here?
A: Its Potency is 13.1 µM (active).

Q: For `C=CC[C@H](CC(=O)N(CCO)Cc1ccccc1)C(=O)N[C@H](C)COC(=O)[C@@H](CC=C)CC(=O)OC(C)(C)C`, which Potency is on record?
A: The Potency was “inactive”.

Q: For `O=C(Cc1ccc(S(=O)(=O)N2CCOCC2)s1)NCCC(c1ccccc1)c1ccccc1`, which Potency is on record?
A: The Potency was “inactive”.

Q: Which Potency does the source give for `CC(/C=N/NC(=O)c1cc(-c2cccs2)[nH]n1)=C\c1ccccc1` here?
A: Its Potency is “inactive”.

Q: Which Potency does the source give for `Cc1cc(/C=C2\C(=N)N3N=C(c4ccco4)SC3=NC2=O)c(C)n1Cc1ccccc1` here?
A: The Potency was 16.5 µM (active).

Q: Which Potency does the source give for `Cc1n[nH]c(C)c1S(=O)(=O)N1CCCC(C(=O)NC2CCCc3ccccc32)C1` (stereo unspecified) here?
A: Its Potency is “inactive”.

Q: For `Cc1ccc(NC(=O)c2onc(C)c2Cl)cc1`, which Potency is on record?
A: Its Potency is “inactive”.

Q: How did the Potency turn out when `CCOc1ccc(CCn2c(-c3ccco3)nc3ccccc3c2=O)cc1OCC` was run?
A: The Potency was “inactive”.
